Only some compounds are listed: those with a hit (about 3% of all), similar ones and a draw of the others.
A549 tox: kills or reduces viability of A549 cells in Nrf2 counter-screen; A549 ARE-Fluc cells, CellTiter-Fluor viability, 18-24 h; Potency, µM (highest dose often 46 µM), without a hit: at the highest dose activity change, negative = cytotoxicity, hits mostly inhibitors; 390,000 compounds, 0.16% hits; AID 504648; also: % is scaled to controls: 0 for no effect and ±100 for the full control effect
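Cytotoxicity counterscreen: CellTiter-Fluor fluorescence was measured in A549 ARE_Fluc cells after 18-24 h of compound exposure in a concentration series. The subsequent BugLite luminescent read reports ARE-luciferase activity.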
TrxR1 inh: rat TrxR1 inhibition; recombinant rTrxR1, NADPH fluorescence consumption, selenite substrate; AID 588453; 390,000 compounds, 1% hits; Potency, µM (titrated, usually from 114 µM), for inactives: top-dose activity change, negative = inhibition, usual class: inhibitors; also: % is scaled to controls: 0 for no effect and ±100 for the full control effect; nearly all actives have a fitted effect of over 65% in size
Target sequence (O89049 whole entry, looked up): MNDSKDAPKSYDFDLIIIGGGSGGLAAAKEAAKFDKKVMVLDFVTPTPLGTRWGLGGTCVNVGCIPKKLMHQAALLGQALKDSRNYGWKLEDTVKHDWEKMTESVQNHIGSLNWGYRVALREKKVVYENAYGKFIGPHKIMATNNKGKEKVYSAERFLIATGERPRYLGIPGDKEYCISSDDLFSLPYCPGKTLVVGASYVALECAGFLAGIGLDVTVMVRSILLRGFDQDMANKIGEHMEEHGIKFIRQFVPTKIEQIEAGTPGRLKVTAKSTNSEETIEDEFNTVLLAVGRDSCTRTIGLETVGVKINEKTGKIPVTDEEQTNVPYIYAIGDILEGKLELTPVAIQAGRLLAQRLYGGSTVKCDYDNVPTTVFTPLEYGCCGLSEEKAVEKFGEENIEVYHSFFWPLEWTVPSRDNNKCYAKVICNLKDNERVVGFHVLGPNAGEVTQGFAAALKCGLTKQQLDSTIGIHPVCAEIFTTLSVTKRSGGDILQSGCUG
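Rat TrxR1 (90 nM in the dispensed reagent) was pre-reduced with 400 uM NADPH for 5 min at room temperature, then incubated with compound for 15 min. After 400 uM selenite was added, NADPH fluorescence (Ex 340/Em 450 nm) was followed for 8 min.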
Nrf2 activator: Nrf2 pathway activation; AID 624171; Potency, µM (doses to about 46.1 µM), inactives show at the highest dose activation, actives largely listed as activators; AREc32 ARE-luciferase reporter (MCF7-derived line), luminescence, 24 h; 410,000 compounds, 0.31% hits; also: % of control where 0% means no effect; nearly all actives have a fitted effect of over 65% in size
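Reporter line AREc32 (ARE-Fluc), seeded overnight in OPTI-MEM with 5% FBS; compound pin-transferred, 24 hr at 37 deg C, 5% CO2; luminescent read-out.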
Nrf2 inh: Nrf2 pathway inhibition; Potency, µM (doses to about 46 µM), for inactives: top-dose activity change, negative = inhibition, hits mostly inhibitors; A549 ARE-Fluc reporter, luciferase luminescence, 18-24 h; 360,000 compounds, 2.1% hits; also: % is scaled to controls: 0 for no effect and ±100 for the full control effect; nearly all actives have a fitted effect of over 60% in size
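Cells were seeded and rested 2 h, then exposed to compounds for 18-24 h. CellTiter-Fluor was read first as a viability measure. BugLite was added 15 min before the final luminescent read of ARE-luciferase activity in A549 cells.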
GALK inhibitor: galactokinase (human) inhibition; Purified GALK, Kinase-Glo residual ATP luminescence; 270,000 compounds, 0.007% hits; AID 1868; Potency, µM (titrated, usually from 57.5 µM), inactives show at the highest dose activity change, negative = inhibition, most hits filed as inhibitors; also: % is scaled to controls: 0 for no effect and ±100 for the full control effect
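Luminescence from leftover ATP (Ultra-Glo luciferase/luciferin) served as read-out after a 1 h room-temperature reaction of 5 nM GALK with 35 uM ATP and 100 uM galactose.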
TrxR1 substrate: is turned over as a substrate by rat TrxR1. O89049. purified TrxR1 substrate turnover, NADPH consumption readout. Potency, µM (series often up to 114 µM), for the others: at the highest dose activity change, negative = substrate turnover. 390,000 compounds, 0.01% hits; also: % is scaled to controls: 0 for no effect and ±100 for the full control effect; nearly all actives have a fitted effect of over 50% in size
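Rat TrxR1, dispensed at 90 nM, was prereduced with 400 uM NADPH (final) for 5 min at ~22 deg C, then incubated with compound 15 min before 400 uM selenite. A first-read NADPH fluorescence drop versus no-compound background flagged substrates.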
An asterisk follows results filed as active; ? = inconclusive; . = no result shown; [ ] = remark or other dose. Calls follow the shape of the dose curve; as a rule, active = well fitted curve in the direction sought with a large enough effect; inconclusive = small, poorly fitted or top-dose-only effect, or another doubt; inactive = no such curve, though single readings can be large; an effect the other way counts as inactive or inconclusive. Potency is read from the fitted curve at half-maximal effect.

SMILES	A549 tox	TrxR1 inh	Nrf2 activator	Nrf2 inh	GALK inhibitor	TrxR1 substrate
O=C(Nc1ccccc1C(=O)N/N=C/c1ccco1)c1ccccc1	1%	-1%	3.5µM*	4%	4%	-6%
CCOC(=O)c1cc(-c2ccccc2)n(CC(=O)Nc2ccc(CC)cc2)c1C	0%	14%[57.1 µM]	0%	.	.	-9%[57.1 µM]
Cc1cccc(/C(N)=N/OC(=O)c2cccs2)c1	-11%	12%[57.1 µM]	14µM*	?	16%	-1%[57.1 µM]
COc1ccccc1NC(=O)Cn1c(=O)n(CCC(=O)NCC2CCCO2)c(=O)c2cc(OC)c(OC)cc21 (centres undefined)	-11%	1%[2.29 µM]	0%	10%[9.27 µM]	.	9%[2.29 µM]
Cc1ccc(S(=O)(=O)N(C)c2ccc(OCC(=O)Nc3nc4ccccc4s3)cc2)cc1	-1%	14%	6%	21µM*	1%	0%
CNc1cc2c(cc1S(=O)(=O)Nc1ccc(C)c(C)c1)CCC(=O)N2	4%	.	.	?	.	.
NN/C(=C\[N+](=O)[O-])Nc1ccc(Cl)cc1	-1%	16µM*	4%	?	-4%	0%
O=C(NNc1ccccc1)C(=O)NNS(=O)(=O)c1ccc([N+](=O)[O-])cc1	-15%	-3%[57.1 µM]	1%	18µM*	0%	-4%
Cc1ccc(N/C(N)=N/c2nc(C)cc(N3CCCCC3)n2)c(C)c1	?	-10%[57.1 µM]	0%	13µM*	5%	-2%
Cc1cc(N=Cc2c(O)n(-c3ccc(C)c(C)c3)c(=O)c3ccccc23)no1	.	.	.	.	-2%	.
C#CCSc1nncn1C(=O)/C=C/c1ccccc1	-5%	22µM*	0%	-18%	.	6%
CC(=O)N/N=C/c1c(C)[nH]n(-c2ccccc2)c1=O	?	2%[57.1 µM]	1%	15µM*	-1%	4%[57.1 µM]
CCOc1ccccc1NC(=O)N1CCc2cc(S(=O)(=O)N3CCC(C)CC3)ccc21	-1%	-2%	1%	4%	.	-4%
CCN(CC(=O)Nc1c(F)cccc1F)C(=O)Cc1ccc2c(c1)CCC2	16%	10%[57.1 µM]	0%	?	.	4%[57.1 µM]
O=C(COc1cccnc1[N+](=O)[O-])Nc1c(Cl)cccc1Cl	3%	3%[2.29 µM]	1%	-29%	.	-1%[2.29 µM]
O=C(O)c1cc(O)c2c(c1)[C@H]([C@H]1c3cc(C(=O)O)cc(O)c3C(=O)c3c(O[C@@H]4O[C@H](CO)[C@@H](O)[C@H](O)[C@H]4O)cccc31)c1cccc(OC3O[C@H](CO)[C@@H](O)[C@H](O)[C@H]3O)c1C2=O (some centres undefined)	16µM*	79µM*	-1%	?	.	-15%
Cc1cccc(NC(=O)CCC(=O)N/N=C/c2ccco2)c1	8%	3%	23%	0%	0%	0%
CC(C)c1ccc(S(=O)(=O)/N=C2/C=C(Sc3ncn[nH]3)C(=O)c3ccccc32)cc1	?	?	-3%	18µM*	-9%	14µM*
O=C1/C(=C\c2ccco2)CCC/C1=C\c1ccco1	0%	2.2µM*	10µM*	8%	0%	-6%
COC(=O)c1ccc(NS(=O)(=O)c2cc3c4c(c2)CCN4C(=O)CC3)cc1	-1%	-1%[57.1 µM]	0%	-15%	.	-5%[57.1 µM]
COc1ccc(C2(CNC(=O)/C=C/c3ccco3)CCCC2)cc1OC	-7%	3.5µM*	?	5%	2%	5%
COc1ccccc1C(=O)NNC(=O)c1cccc(Br)c1	16%	12%	6.3µM*	?	-4%	-6%
CN1CCN/C1=C(/C(Cl)=C(Cl)Cl)[N+](=O)[O-]	-9%	3.2µM*	16%	-12%	8%	8%[57.1 µM]
Cn1c(N)c(C(=O)COC(=O)c2nc(Cl)ccc2Cl)c(=O)n(C)c1=O	1%	17%	2.2µM*	6%	9%	5%
O=C(C[n+]1ccccc1Br)c1ccc(Cl)cc1	.	9%	.	.	.	-5%
SMILES	A549 tox	TrxR1 inh	Nrf2 activator	Nrf2 inh	GALK inhibitor	TrxR1 substrate
CC(=O)c1ccc(NC(=O)C2CCCN(S(=O)(=O)c3ccc4c(c3)CCCN4C(C)=O)C2)cc1 (centres undefined)	-7%	23%[57.1 µM]	6%	.	.	0%[57.1 µM]
O=C(Cn1c(COc2ccccc2)nc2ccccc21)Nc1cc(Cl)ccc1Cl	?	2%[57.1 µM]	-1%	18µM*	-1%	4%[57.1 µM]
COc1ccc(Cl)cc1NC(=O)Nc1cccc([N+](=O)[O-])c1C	-18%	15%	0%	13µM*	-1%	5%
O=C(NCCNCCO)C1(C(F)(F)F)CC(CCc2ccccc2)CCCO1 (centres undefined)	4%	?	.	-1%	.	-6%
CCN1CCN(CCCNC(=O)Cn2nc(C)n3c(cc4c(OC)cccc43)c2=O)CC1	1%	27%	-1%	2%	.	143%
N#CC(C#N)=C1c2cc(S(=O)(=O)NCCO)ccc2-c2ccc(S(=O)(=O)NCCO)cc21	1%	3.5µM*	0%	-5%	0%	2%
O=C(Nc1nc(-c2ccccc2)cs1)C1c2ccccc2Oc2ccccc21	-4%	-8%	1%	-2%	1%	-5%
COc1ccccc1C(=O)Nc1nc(-c2ccc3c(c2)OCCO3)cs1	-4%	37%	5%	23µM*	6%	27%
CCC(C)(C)C1CCc2c(sc(N)c2C(N)=O)C1 (centres undefined)	8%	-28%	3%	18µM*	-2%	-20%
O=C1CC(c2ccco2)CC(O)=C1C=Nc1cc(Cl)ccc1O (centres undefined)	-8%	?	10µM*	?	1%	-13%
CC(=O)N1N=C(c2ccco2)CC1c1ccco1 (centres undefined)	-6%	-5%[57.1 µM]	0%	1%	0%	4%[57.1 µM]
CCc1ccc(-c2nc(CS(=O)CC(=O)NCc3ccccc3)c(C)o2)cc1 (centres undefined)	3%	32µM*	0%	-9%	2%	2%
Cc1cc(NS(=O)(=O)c2ccc(NC(=S)NC(=O)c3ccc(Br)cc3)cc2)no1	2%	45µM*	5%	-19%	0%	6%
COCCCNC(=S)Nc1cccc2ncccc12	-2%	-50%	-3%	13µM*	0%	-11%[57.1 µM]
O=C(N/N=C/c1cccc(Oc2ccc([N+](=O)[O-])cc2[N+](=O)[O-])c1)c1cncc(Br)c1	?	?	?	13µM*	-1%	7%
Cc1ccc(S(=O)(=O)N2CCN(c3nc(-c4ccc(F)cc4)nc4cc(Cl)ccc34)CC2)cc1	-2%	26%	.	14%	.	11%[0.457 µM]
O=C(Nc1ccccc1)NN(C(=O)CCl)c1ccccc1	?	7.9µM*	?	21µM*	-1%	6%

Source: PubChem (National Center for Advancing Translational Sciences (NCATS))
